NPSR antagonist: neuropeptide S receptor (human) antagonism, cAMP; hit rate 1% among 220,000; Q6W5P4; Potency, µM (top dose mostly 38.3 µM), for inactives: at the top dose activity change, negative = inhibition, usual class: inhibitors; CHO-NPSR cells, cAMP TR-FRET, antagonist mode; note: potency is the fitted concentration of half-maximal effect; nearly all actives have a fitted effect of over 50% in size
Target sequence (Q6W5P4 whole entry, looked up): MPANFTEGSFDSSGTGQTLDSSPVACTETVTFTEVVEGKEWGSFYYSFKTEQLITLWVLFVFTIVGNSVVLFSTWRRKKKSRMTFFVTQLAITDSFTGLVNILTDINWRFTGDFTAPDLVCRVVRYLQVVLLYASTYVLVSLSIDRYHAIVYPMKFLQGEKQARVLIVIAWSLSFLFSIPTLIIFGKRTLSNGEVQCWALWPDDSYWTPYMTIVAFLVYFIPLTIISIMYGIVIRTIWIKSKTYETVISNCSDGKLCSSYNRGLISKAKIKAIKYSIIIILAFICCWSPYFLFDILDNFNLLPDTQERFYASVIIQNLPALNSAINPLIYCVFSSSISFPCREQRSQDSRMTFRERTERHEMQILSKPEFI
Tau fibril FP: blocks human tau fibril formation measured by polarization | Potency, µM (doses to about 57.7 µM), for inactives: at the highest dose activity, negative = inhibition, actives largely listed as inhibitors | K18 P301L tau heparin fibrillization, Alexa594 FP, 6 h | P10636 | hit rate 0.39% among 280,000; note: potency is the fitted concentration of half-maximal effect; nearly all actives have a fitted effect of over 55% in size
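FP of Alexa 594-tau after heparin (20 uM) induction. Substrate: human K18 P301L, 15 uM unlabeled, 0.24 uM labeled. Buffer 100 mM sodium acetate pH 7. 6 hr, 37 C.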
Tau fluor cs: counter-screen for tau fibril formation inhibitors. tau K18 P301L Alexa594 fluorescence, heparin fibrillization. Potency, µM (doses to about 57.7 µM), without a hit: top-dose activity change, negative = decrease. hit rate 0.93% among 280,000; note: potency is the fitted concentration of half-maximal effect; nearly all actives have a fitted effect of over 55% in size
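Human tau K18 P301L (15 uM unlabeled, 0.24 uM Alexa 594-labeled) in 100 mM sodium acetate pH 7 with 20 uM heparin, 6 hr at 37 C. ThT 30 uM added, 1 hr ambient; Alexa 594 FP and total fluorescence read at 555/632 nm.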
PNC assembly inh: blocks assembly of the perinucleolar compartment; PC3M PTB-GFP, PNC prevalence imaging, 16 h; hits give low values; activity change (PNC), negative = inhibition, % at 10 µM; hit rate 3.1% among 140,000;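 active = readout at or below -70, meaning at least 70% loss of cells showing the perinucleolar compartment, a nuclear body marking cancer cells; inconclusive = readout between -30 and a set limit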;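 note: plate controls were DMSO wells for no effect and camptothecin positive control wells for full effect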
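Compounds are pinned in duplicate onto adhered PC3M cells stably expressing GFP-tagged PTB and incubated 16 h at 37 C. Cells are then fixed, nuclei stained with Hoechst, and PNC-positive cells counted.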
Tau ThT inhib: tau fibrillization inhibition (ThT binding) | Potency, µM (titrated, usually from 57.4 µM), for the others: at the top dose activity, negative = inhibition, actives largely listed as inhibitors | recombinant tau K18 P301L (four-repeat tau fragment), heparin-induced fibrillization, ThT fluorescence | hit rate 2.1% among 270,000 | P10636; note: potency is the fitted concentration of half-maximal effect; nearly all actives have a fitted effect of over 55% in size
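Tau K18 P301L fragment (15 uM unlabeled plus 0.24 uM Alexa 594-labeled) in 100 mM sodium acetate pH 7 with compound, fibrillization induced by 20 uM heparin for 6 hr at 37 C. Thioflavin T (30 uM) added, fluorescence read after 1 hr (ex 450, em 510 nm).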
KDM4E inh: JMJD2E (human) inhibition | B2RXH2 | JMJD2E catalytic domain, FDH-coupled NADH fluorescence (FDH is formaldehyde dehydrogenase) | AID 2147 | hit rate 1.6% among 230,000 | Potency, µM (doses to about 57.1 µM), for inactives: at the top dose activity change, negative = inhibition, most hits filed as inhibitors; active = well fitted inhibition curve with a large enough effect, not every such curve was filed as active; inconclusive = small, poorly fitted or top-dose-only effect, or another doubt; inactive = no such curve, though single readings can be large or run the other way;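 note: potency is the fitted concentration of half-maximal effect; 0% = wells with enzyme and -100% = buffer wells without enzyme; nearly all actives have a fitted effect of over 50% in size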
Target sequence (B2RXH2 1-337 limits assumed): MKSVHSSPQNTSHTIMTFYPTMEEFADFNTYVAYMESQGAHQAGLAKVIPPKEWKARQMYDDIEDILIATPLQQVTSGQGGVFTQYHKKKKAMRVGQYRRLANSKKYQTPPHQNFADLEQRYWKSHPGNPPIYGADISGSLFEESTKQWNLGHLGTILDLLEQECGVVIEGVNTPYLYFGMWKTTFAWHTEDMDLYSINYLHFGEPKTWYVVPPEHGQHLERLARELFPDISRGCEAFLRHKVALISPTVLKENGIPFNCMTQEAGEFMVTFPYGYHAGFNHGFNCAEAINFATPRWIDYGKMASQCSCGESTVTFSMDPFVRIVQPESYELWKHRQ
Numbers without * were called inactive; ? = inconclusive; . = no result given; [ ] = remark or other dose. Shown are actives, neighbours in structure and some others; about 5.1% of the full set was active somewhere. Unless noted, calls come from the whole dose curve; as a rule, active = well fitted curve in the direction sought with a large enough effect; inconclusive = small, poorly fitted or top-dose-only effect, or another doubt; inactive = no such curve, though single readings can be large; an effect the other way counts as inactive or inconclusive. Unless noted, % is set by controls: 0 for no effect and ±100 for the full control effect.

SMILES | NPSR antagonist | Tau fibril FP | Tau fluor cs | PNC assembly inh | Tau ThT inhib | KDM4E inh
CCOc1nc(NCCC2=CCCCC2)nc(N2CCOCC2)n1 | 10%[46.1 µM] | 9% | 1% | -23 | -7% | 8%
O=C(NC(=S)Nc1ccccn1)c1ccc([N+](=O)[O-])cc1 | -8% | 0% | -12% | -85* | ? | 1%
COc1ccc(S(=O)(=O)Nc2ccc3c(c2)sc(=O)n3C)cc1Cl | . | -10% | ? | . | -3% | .
COC(=O)NC(CC(C)=O)c1ccc(F)cc1 (stereo not given) | . | 7%[11.6 µM] | 4%[11.6 µM] | . | 2%[11.5 µM] | .
Cc1ccccc1Nc1nc2ccccc2s1 | -3%[46.1 µM] | -4% | -21% | 14 | -6% | -1%
COc1ccc(NC(=O)CN2CCN(c3ccccc3Cl)CC2)cc1 | 4%[46.1 µM] | 4% | -10% | -100* | -11% | 10%
COc1cc2c(cc1OC)C(COc1ccc3c(C)cc(=O)oc3c1)N(C(=O)Cc1ccccc1)CC2 (stereo not given) | . | -1% | -16% | . | -14% | .
Cn1cc(S(=O)(=O)N2CCCCCC2)cc1C(=O)Nc1ccccc1F | . | -6% | -15% | . | -3% | .
Cc1nc(NC(=O)c2ccccc2)sc1-c1csc(Nc2ccc(Cl)cc2)n1 | -23%[46.1 µM] | 5% | 8.9µM*[quencher] | ? | 5µM* | -9%
COc1ccc(-n2c(C)cc(/C=C3\SC(=S)NC3=O)c2C)cc1 | 29% | -8% | -27% | . | ? | ?
CCn1cc(C(=O)Nc2ccc(C)c([N+](=O)[O-])c2)cn1 | 2% | 7% | -16% | -87* | ? | 2%
CCOc1ccc(N=Nc2c(=O)[nH]n3c(=O)cc(C)[nH]c23)cc1 | -28%[46.1 µM] | 8% | -13% | 7 | 3.5µM* | -11%
CNC(=O)c1ccc(OCc2ccccc2)c(OC)c1 | -7%[46.1 µM] | -3% | 0% | -107* | 2% | 6%
COc1cc(-c2nc3ccccn3c2/N=C/c2ccc(F)cc2)ccc1O | -50% | -11% | -20% | . | ? | ?
CN(C)c1ccc(C(=O)c2ccc(N(C)C)c3ccccc23)cc1 | ? | -7% | ? | -103* | ? | -17%
CC(=O)c1ccc(-c2ccc(/C=C(/Sc3n[nH]c(C)n3)C(=O)O)o2)cc1 | 46% | -5% | ? | . | 1µM* | -19%
CCC(=O)c1ccc(OCC(O)CN2CCN(C(c3ccccc3)c3ccccc3)CC2)cc1 (stereo not given) | ? | 6% | -11% | 66 | -5% | -2%
Cc1ccc2nc(CSc3nc(C)ccc3C#N)[nH]c2c1 | -6%[46.1 µM] | 2% | ? | -21 | 11µM* | ?
O=c1[nH]c(S)c(/C=C2\C=Nc3ccccc32)s1 | 56% | ? | ? | . | 1.4µM* | 2%
COc1ccc(C(=O)Cc2ccccc2)cc1OC | 10% | 5% | 7% | -84* | 5% | 4%
O=C(O)c1ccccc1C(=O)Nc1nccs1 | -4%[46.1 µM] | 0% | 8% | 29 | 9% | -5%
C=CCn1c(O)c(N=O)c2cc(C)ccc21 | -5% | -2% | -11% | . | ? | -2%
CN(/N=C/c1ccc(O)cc1O)c1ncc(C(F)(F)F)cc1Cl | 10%[7.67 µM] | 17% | 18µM*[quencher] | . | ? | ?
COC(=O)c1ccc2c(c1)C(C)(C)C(/C=C/c1ccc(O)cc1)=[N+]2C | ? | ? | ? | ? | 13µM* | 43%
Cc1ccccc1-c1nnc(SCC(=O)N(C)C2CCCCC2)o1 | . | ? | 1% | . | 1% | .
SMILES | NPSR antagonist | Tau fibril FP | Tau fluor cs | PNC assembly inh | Tau ThT inhib | KDM4E inh
CCN(C(=O)Cn1cc(C(=O)c2ccc(F)cc2)c(=O)c2ccc(C)nc21)c1cccc(C)c1 | . | -7% | -3% | . | -5% | .
CCSC(C)CC1C/C(=N/O)c2c(CC)noc2C1 (stereo not given) | -6%[46.1 µM] | -3% | -14% | -86* | -15% | -3%
CCCCN(C)CCCNC(=O)C1CCN(c2nc3ccc(CC)cc3s2)CC1 | . | -13% | -24% | . | -16% | .
Cc1nc(N=Nc2ccc(C(=O)O)cc2)c(COP(=O)(O)O)c(C=O)c1O | -16%[46.1 µM] | -14% | -20% | . | ? | 28µM*
CCOc1ccc(NC(=O)Cn2nnc(-c3ccccc3NC(=O)C3CC3)n2)cc1 | -7%[7.67 µM] | ? | -27% | -6 | -11% | -5%
Cn1c(=S)[nH]c2c(c1=O)C(C)(C)Cc1ccccc1-2 | 6.3µM* | -2% | -11% | . | -2% | -19%
CCc1ccc(C(=O)CSC2=C(C#N)C(c3ccco3)C(C(C)=O)=C(C)N2)cc1 (stereo not given) | ? | 10% | ? | 34 | ? | -12%
Cc1cc(=O)n(CC(=O)Nc2ccc([N+](=O)[O-])cc2)c(-n2nc(C)cc2C)n1 | . | -13% | ? | . | ? | .
Cc1cc(C)n(-c2ccc(OCC(=O)O)nn2)n1 | -7%[46.1 µM] | 1% | 3% | -115* | -8% | -5%
CC(=O)Nc1ccc(C(=O)OCC(=O)Nc2ccccc2Sc2ccccc2)cc1 | 6% | ? | ? | 5 | ? | -8%
COCCCn1c(=N)c(S(=O)(=O)c2ccccc2)cc2c(=O)n3cccc(C)c3nc21 | . | 1% | 0% | . | -6% | .
CC(C)Oc1cccc(C(=O)Nc2ccccc2N2CCOCC2)c1 | -19%[46.1 µM] | -1% | -21% | 5 | -22% | 2%
N#CC1=C(N)Oc2c(ccc3cccnc23)C1c1ccccc1 (stereo not given) | 15% | -2% | -20% | . | -15% | ?
O=C(CNc1cccc(C(F)(F)F)c1)N/N=C/c1cn(-c2ccccc2)nc1-c1ccccc1 | -37% | 8.9µM* | ? | -11 | 0% | -27%
CC(C)Cn1cc(NC(=O)Nc2cccc(C(F)(F)F)c2)c2ccccc2c1=O | . | ? | 8.9µM*[quencher] | . | -10% | .
COc1cc(C2c3[nH]c4ccccc4c3CC3C(=O)N4C(Cc5c([nH]c6ccccc56)C4c4cc(OC)c(OC)c(OC)c4)C(=O)N32)cc(OC)c1OC (stereo not given) | . | 12%[11.6 µM] | -14%[11.6 µM] | . | -12%[11.5 µM] | .
O=C(O)c1cc(N/N=C/c2ccc(N3CCOCC3)s2)ccc1Cl | -5% | ? | ? | 38 | 11µM* | ?
CCc1ncc(/C=C2\C(=O)Nc3ccccc32)[nH]1 | 20%[7.67 µM] | -6% | -7% | . | 13µM* | -9%
Cc1cc(/C=C(/C#N)c2nc3ccccc3[nH]2)c(C)n1-c1cccc([N+](=O)[O-])c1 | 14%[46.1 µM] | 11% | ? | 20 | ? | ?
COCCCNC(=S)N/N=C/c1ccc(O)cc1 | -18% | -2% | -11% | . | -5% | -16%
COc1cccc(CNC(=O)c2ccc(-n3c(C)cc4c3CCC(C)C4)cc2)c1 (stereo not given) | . | ? | -19% | . | ? | .

Compound activity (PubChem BioAssay)
